Assays:
Settings in all cases: concentration: 1 μM, replicates: in singlicate; n = 1
DAPK2 = test system: DAPK2
DAPK3 = test system: DAPK3
DCAMKL1 = test system: T1, DCAMKL1
T1 construct: gene DCLK1

DCAMKL2 = test system: T2, DCAMKL2
T2 construct: gene DCLK2

DCAMKL3 = test system: T3, DCAMKL3
T3 construct: gene DCLK3

DDR1 = test system: DDR1
DDR2 = test system: DDR2
DLK = test system: T4, DLK
T4 construct: gene MAP3K12

DMPK2 = test system: T5, DMPK2
T5 construct: gene CDC42BPG

DMPK = test system: DMPK
DRAK1 = test system: T6, DRAK1
T6 construct: gene STK17A

DRAK2 = test system: T7, DRAK2
T7 construct: gene STK17B

DYRK1A = test system: DYRK1A
DYRK1B = test system: DYRK1B
DYRK2 = test system: DYRK2
EGFR = test system: EGFR
EIF2AK1 = test system: EIF2AK1
EPHA1 = test system: EPHA1
EPHA2 = test system: EPHA2
EPHA3 = test system: EPHA3
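Also: KINOMEscan kinase panel screen.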

Structure (SMILES)	%Inh (DAPK2) [%]	%Inh (DAPK3) [%]	%Inh (DCAMKL1) [%]	%Inh (DCAMKL2) [%]	%Inh (DCAMKL3) [%]	%Inh (DDR1) [%]	%Inh (DDR2) [%]	%Inh (DLK) [%]	%Inh (DMPK2) [%]	%Inh (DMPK) [%]	%Inh (DRAK1) [%]	%Inh (DRAK2) [%]	%Inh (DYRK1A) [%]	%Inh (DYRK1B) [%]	%Inh (DYRK2) [%]	%Inh (EGFR) [%]	%Inh (EIF2AK1) [%]	%Inh (EPHA1) [%]	%Inh (EPHA2) [%]	%Inh (EPHA3) [%]
COc1ccc(CNC(=O)NC2CCN(c3ccnc(Nc4cc(OC)c(OC)c(OC)c4)n3)C2)cc1 (centres unmarked) [GSK1379748]	0	10	5	0	0	1	45	100	2	0	10	0	6	32	0	31	0	1	14	0
O=S(=O)(c1ccc(-c2ccnc3[nH]ccc23)cc1)N1CCCC1 [GSK846226]	48	76	23	0	0	0	0	0	15	3	73	0	21	11	35	33	0	5	0	11
Cc1ccc(-c2cc(-c3c[nH]nc3-c3ccccn3)ccn2)cc1 [GW684088]	9	25	21	24	0	13	47	45	5	0	12	0	11	6	0	6	0	0	0	49
CCn1c(-c2cccnc2O)nc2cnccc21 [SB-736715]	0	0	0	3	0	0	0	19	0	0	0	0	0	54	0	7	0	0	0	0
COc1ccccc1CNC(=O)c1cc(C(=O)c2ccccc2C)c[nH]1 [GSK364507]	0	17	16	16	4	11	0	15	5	0	1	12	17	19	0	36	0	25	13	0
Cc1cccc(-c2cc(Nc3ccncc3)c3ccccc3n2)n1 [GSK223675]	0	9	3	0	1	9	0	0	7	0	0	0	8	0	18	17	0	4	0	0
Cn1ccc2ncnc(Oc3ccc(NC(=O)Nc4ccccc4)cc3)c21	0	0	23	0	0	63	74	0	0	0	0	0	6	40	0	3	22	7	0	0
